Inhibition data for 16 compounds are collected here from ChEMBL document CHEMBL1157539, “Thousands of chemical starting points for antimalarial lead identification” (Nature, 2010).

In this assay the test system is HepG2. Description: GSK_TCMDC: Percent inhibition of human HepG2 cell line. Test compounds present at 10uM. It counts as functional.
`CCCCCn1c(Sc2ccc(C#N)c([N+](=O)[O-])c2)nnc1-c1ccccc1` yielded an Inhibition of 22%.

As to `O=C(/C=C/c1ccc(Cl)cc1)NCCCCCN1CCCN(C(=O)Nc2cccc(Cl)c2)CC1`, the Inhibition is recorded as 19%.

The compound `Oc1ccc(-c2cncc(NCc3ccc(F)c(F)c3)c2)cc1` displayed an Inhibition of 0%.

In turn, `Cl.O=C(NCCCCN1CCC(c2ccc3c(c2O)CCCC3)CC1)c1ccc(NC(=O)c2ccc(Cl)cc2)cc1` displayed an Inhibition of 99%.

In the case of `COc1ccc(C(=O)O)cc1OCc1ccccc1`, the Inhibition turned out to be 0%.

As for `COc1ccc(-c2nc(NC(=O)Cc3ccc4c(c3)OCCO4)sc2C)cc1`, the Inhibition is reported as 0%.

Compound `CN(C)C(=O)CC(=O)NCc1cccc(Cl)c1` gave an Inhibition of 4%.

In the case of `NC(=O)c1ccsc1NC(=O)CNC(c1ccccc1)c1ccc(Cl)cc1` (stereo unspecified), the Inhibition is listed as 25%.

For `COc1ccc(CCN(C)CCOc2ccc(NC(=O)c3ccc([N+](=O)[O-])c4c(=O)c5ccccc5[nH]c34)cc2)cc1OC`, the Inhibition came to 38%.

Compound `O=C(Nc1ccc2c(c1)CCN2C1CCN(Cc2cccc(C(F)(F)F)c2)C1)c1ccco1` (stereo unspecified) had an Inhibition of 4%.

As to `COc1ccc(-c2nc(NC(=O)CS(=O)(=O)c3ccc(C)cc3)sc2C)cc1`, the Inhibition turned out to be 56%.

Turning to `CC(C)CN(C)Cc1ccc(-c2ccc(-c3nc4ccccc4[nH]3)s2)cc1`, the Inhibition amounted to 8%.

The compound `COc1ccc2nc(N(CCCn3ccnc3)C(=O)C=Cc3cccs3)sc2c1.Cl` returned an Inhibition of 8%.

`COc1ccc(Nc2nccc(N3CCC(NC(=O)Nc4ccc5c(c4)OCO5)C3)n2)cc1` (stereo unspecified) had an Inhibition of 27%.

The compound `CCc1cc2c(Sc3nnc(N)s3)ncnc2s1` returned an Inhibition of 0%.

Compound `CC(=O)N1N=C(c2[nH]c3ccc(Br)cc3c2C)OC1c1ccccc1` (stereo unspecified) gave an Inhibition of 8%.
